Compound activity: PubChem, Sanford-Burnham Center for Chemical Genomics
This is a sample that favours compounds with a hit; in the whole collection about 28% have one here.
CYP2C9 act: activators of human CYP2C9. P11712. recombinant CYP2C9, luciferin-H conversion, luminescence; hits give high values; factor 1 = untreated enzyme, 0 = blocked. activation factor at 5 µM. hit rate 1.4% among 96,000;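 active = activation factor of 2 or more for CYP2C9 at a 5 µM dose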;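 note: 0 = sulfaphenazole-blocked wells and 1 = vehicle-only wells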
Target sequence (P11712 whole entry, looked up): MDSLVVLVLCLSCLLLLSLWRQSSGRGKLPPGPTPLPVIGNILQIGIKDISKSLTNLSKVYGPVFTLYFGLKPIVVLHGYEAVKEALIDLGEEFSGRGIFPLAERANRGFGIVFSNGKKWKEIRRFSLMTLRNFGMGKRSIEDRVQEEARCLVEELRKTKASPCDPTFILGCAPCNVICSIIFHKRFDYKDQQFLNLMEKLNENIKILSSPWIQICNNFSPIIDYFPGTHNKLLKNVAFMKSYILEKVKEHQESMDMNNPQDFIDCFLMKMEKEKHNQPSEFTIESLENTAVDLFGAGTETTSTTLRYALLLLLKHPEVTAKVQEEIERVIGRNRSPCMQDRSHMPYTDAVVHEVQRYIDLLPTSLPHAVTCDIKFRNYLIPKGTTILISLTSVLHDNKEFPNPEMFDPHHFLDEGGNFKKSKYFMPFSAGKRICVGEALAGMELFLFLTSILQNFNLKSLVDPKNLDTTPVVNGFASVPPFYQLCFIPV
CYP2C19 act: increases human CYP2C19 enzyme activity; P33261; recombinant CYP2C19, luciferin-H EGE luminescence; hits give high values; 0 = fully inhibited enzyme, 1 = untreated enzyme; activation factor at 5 µM; 96,000 tested, under 10 active; AID 1025;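 active = activation factor of at least 2 at 5 µM in the primary screen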;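 note: 0 = wells with 2.5 mM tranylcypromine and 1 = vehicle-only wells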
CYP2C9 inh: blocks human cytochrome P450 2C9; inhibition, % at 5 µM; CYP2C9 Supersomes, luciferin-H conversion, luminescence; hit rate 20% among 96,000; AID 777;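 active = blocking of liver enzyme CYP2C9 beyond about 50% at 5 µM, limit read from the data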
CD11b adhes enh: increases human CD11b/CD18 adhesion to fibrinogen | P05107+P11215 | K562 CD11b/CD18 adhesion to fibrinogen, ATPlite luminescence | AID 1499 | hit rate 0.07% among 93,000 | activation, % at 10 µM;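 active = 10 µM primary screen giving 50% or more activity, confirmed by 40% or more on retest at that dose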
Mac1 fbg inh: CD11b/CD18-fibrinogen binding inhibition; P05107+P11215; K562 CD11b/CD18 adhesion to fibrinogen, ATPlite luminescence; Mn2+ added to activate the integrin; inhibition, % at 10 µM; hit rate 0.54% among 93,000; AID 1497;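 active = primary inhibition of 50% or more at 10 µM, then 40% or more on retest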
CYP2C19 inh: inhibitors of human CYP2C19 | hit rate 21% among 96,000 | CYP2C19 Supersomes, luciferin-H EGE luminescence, 30 min | inhibition, % at 5 µM;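 active = CYP2C19 inhibition above a set limit at 5 µM in the primary screen, cut at about 50% in these data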;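 note: plate controls were negative control wells for no effect and 2.5 mM tranylcypromine positive control for full effect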
* marks the source's active call; other numbers are inactive results; nt = no result shown.

SMILES | CYP2C9 act | CYP2C19 act | CYP2C9 inh | CD11b adhes enh | Mac1 fbg inh | CYP2C19 inh
CCOC(=O)CN(C(=O)CCC(=O)Nc1cc(C)on1)C(C(=O)NC1CCCC1)c1cccnc1 (stereo unspecified) | 0.9 | 0.9 | 6.0 | nt | nt | 10.0
O=C1NC(c2ccc3c(c2)OCO3)Oc2ccccc21 (stereo unspecified) | 0.2 | 0 | 79.1* | 1.6 | -0.2 | 95.9*
O=C(NCc1ccco1)c1ccccc1NC(=O)C1CC(=O)N(c2ccc(Cl)cc2)C1 (stereo unspecified) | 0.3 | 0.5 | 68.2* | 8.2 | -4.6 | 53.4*
COc1ccc(Cc2nc(-c3ccccn3)no2)cc1 | 1 | 0.8 | 3.5 | -3.0 | 10.1 | 25.0
COc1ccc2nc(NCc3ccccc3)[nH]c2c1 | 0.8 | 0.2 | 21.9 | 3.7 | 7.1 | 78.2*
CCOC(=O)CSc1nc(N)c(C#N)c(-c2ccc(OC)cc2)c1C#N | 0.5 | 0.4 | 45.1 | -0.2 | 10.1 | 60.1*
COc1ccc(CCN2C(=O)c3ccncc3C2=O)cc1OC | 0.8 | 0.8 | 19.3 | -4.6 | 4.7 | 17.4
COC(=O)Nc1nc2c(C)cccc2s1 | 0.9 | 0.7 | 13.2 | -5.9 | -12.3 | 31.7
COc1ccccc1N1CCN(S(=O)(=O)c2c(C)ccc3nsnc23)CC1 | 0.7 | 0.3 | 34.4 | 0.5 | -1.3 | 73.2*
CCc1nnc(NC(=O)Cn2c(=O)oc3ccccc32)s1 | 0.3 | 0.4 | 72.7* | 0.2 | -7.6 | 63.7*
O=C(CSc1nnnn1-c1ccccc1)Nc1ccc(N2CCOCC2)c(Cl)c1 | 1 | 1 | -2.7 | -2.1 | -15.6 | 1.0
Cc1ccc(Cl)c2c1NC(=O)C2(O)CC(=O)c1ccc(Br)cc1 (stereo unspecified) | 1 | 0.4 | 4.5 | 2.6 | 6.8 | 60.9*
CCN1CCN(CC(O)COc2ccc(Cl)cc2)CC1 (stereo unspecified) | 1.3 | 0.9 | -32.1 | -0.4 | 1.6 | 9.4
CCN(CC)C(=O)CSc1ncnc2c1cnn2Cc1ccccc1 | 1.2 | 0.9 | -18.9 | -0.5 | -0.3 | 10.0
Cc1cccc(-c2ccc(C=Nc3c(C)n(C)n(-c4ccccc4)c3=O)o2)c1 | 0.8 | 0.8 | 18.7 | -0.9 | 23.3 | 15.5
Cc1cc(N2CCC(N(C)C3CCCC3)CC2)nc2cc(O)ccc12 | 1 | 0.9 | 4.4 | 10.3 | -6.3 | 14.5
CCCCSC1=C(C#N)C(c2ccccc2C)C(C(=O)OCC)C(=O)N1 (stereo unspecified) | 0.3 | 0.4 | 66.4* | 5.3 | 3.6 | 60.9*
CCOc1cc(S(=O)(=O)Nc2ccccn2)ccc1F | 1.3 | 0.8 | -26.2 | 5.8 | -7.7 | 21.2
CC(C)CN(CC(C)C)c1nnc(NC(=O)Cn2c(=O)oc3ccccc32)s1 | 1 | 1 | 0.9 | -3.0 | -5.0 | 0.1
O=C(COC(=O)c1ccc(NS(=O)(=O)c2ccc3c(c2)OCCO3)cc1)NC1CC1 | 0.4 | 0.9 | 62.0* | -4.8 | -11.5 | 14.8
Nc1nnc(SCC(=O)c2ccc3ccccc3c2)s1 | 0.6 | 0.2 | 37.5 | 0.9 | -23.3 | 77.7*
CCC(C)c1ccc(NC(=O)COc2c(F)c(F)c(C(F)(F)F)c(F)c2F)cc1 (stereo unspecified) | nt | nt | nt | -10.6 | 101.7 | nt
CC1CN(S(=O)(=O)c2cccc(C(=O)NCc3ccc4c(c3)OCO4)c2)CC(C)O1 (stereo unspecified) | 0.9 | 0.9 | 11.3 | -1.9 | -6.3 | 10.2
CC1CCCC(C)N1CC(O)COc1ccc(Cl)cc1 (stereo unspecified) | 1.1 | 0.7 | -9.5 | -3.4 | 8.5 | 25.1
COCC(C)n1c(C)cc(C(=O)CSc2nnc(Nc3ccccc3F)s2)c1C (stereo unspecified) | 0.6 | 0.3 | 43.6 | 5.3 | 4.5 | 69.8*
SMILES | CYP2C9 act | CYP2C19 act | CYP2C9 inh | CD11b adhes enh | Mac1 fbg inh | CYP2C19 inh
O=C(/C=C/c1ccccc1)N1CCN(c2ccccn2)CC1 | 0.5 | 0.5 | 52.9* | nt | nt | 47.5
O=C(O)CCC(=O)N1CCN(c2ccccn2)CC1 | 1 | 1 | -0.8 | 4.1 | -8.3 | 0.9
COc1cc(C2C(C(=O)c3ccco3)=C(O)C(=O)N2CCc2ccccc2)ccc1O (stereo unspecified) | 0.5 | 0.9 | 53.5* | -2.5 | -16.2 | 7.1
O=C(NCc1ccccc1)c1cccc(S(=O)(=O)NCc2ccccc2)c1 | nt | nt | nt | -0.2 | 3.9 | nt
CCOC(=O)c1sc(NC(=O)c2cccs2)cc1C | 0.4 | 0.6 | 64.6* | -0.5 | -8.9 | 43.2
Cc1ccc(-n2c(SCC(=O)N3CCOCC3)nnc2-c2cccnc2)cc1 | 0.9 | 0.8 | 8.8 | 4.8 | -1.2 | 15.2
